Molecules are shown by their SMILES. Screen size: about 39,000 compounds; about 3,300 (8.5%) were called active. For the sample, actives were picked, then their nearest neighbours and some compounds at random.

For this assay, the system named is HepG2. Kind of assay: cytotoxicity call (relative viability < 0.9). The following applies: 10 µM.
Consider `COc1cccc(S(=O)(=O)N2C[C@H](O)COC[C@H]3O[C@@H](CC(=O)N4CCN(c5ccccc5)CC4)CC[C@@H]32)c1`, for which the cytotoxicity call was “inactive”.
With `N[C@@H]1CC(=O)N(c2ccc(F)cc2)C1` the entry was “inactive”.
With `N=C(N=C(N)N)Nc1ccccc1` the entry was “inactive”; with `COc1ccc(CN(C)C[C@@H]2Oc3c(NC(=O)Nc4cccc5ccccc45)cccc3C(=O)N([C@H](C)CO)C[C@@H]2C)cc1`, “inactive”.
Turning to `C=CCC[C@H](Cc1ccc(F)cc1)C(=O)OC[C@@H](Cc1c[nH]c2ccccc12)NC(=O)[C@H](CC=C)CC(=O)N[C@@H](CO)Cc1ccccc1`, the cytotoxicity call is “active”.
Under `Cc1ccc(S(=O)(=O)N(C)C[C@H]2Oc3ccc(NC(=O)CCN4CCOCC4)cc3C(=O)N([C@@H](C)CO)C[C@@H]2C)cc1` stands “active”.
For `O=C(CCNCCO)c1ccccc1`, the cytotoxicity call is “inactive”.
Under `COC(=O)c1c(CC[C@@H](CO)NC(=O)N2CCC[C@H]2Cn2cc(-c3ccccn3)nn2)oc(C(C)=O)c1C(=O)OC` stands “inactive”; under `COc1ccc2c3c(n(c2c1)C)[C@H](CO)N(C[C@]13CN(CC2CCOCC2)C1)C(=O)Cc1ccccn1`, “inactive”; under `CO[C@H](CN(C)S(=O)(=O)c1cn(C)cn1)[C@H](C)CN(C(=O)Nc1ccc(C(F)(F)F)cc1)[C@H](C)CO`, “inactive”.
Under `O=C1O[C@H](c2ccccc2)[C@H](c2ccccc2)N2[C@H]1[C@@H](C(=O)N1CCN(c3ncccn3)CC1)[C@]1(C(=O)Nc3ccc(C#CC4(O)CCCCCC4)cc31)[C@H]2c1ccc(OCCO)cc1` stands “inactive”.
Consider `C[C@H]1CCCCO[C@H](CN(C)CC2CCCCC2)[C@@H](C)CN([C@@H](C)CO)C(=O)c2cc(NC(=O)Nc3ccc4c(c3)OCO4)ccc2O1`, for which the cytotoxicity call was “active”.
Under `C[C@H](CO)N1C[C@H](C)[C@H](CN(C)S(=O)(=O)c2ccc(F)cc2)OCCCC[C@H](C)Oc2ccc(NS(=O)(=O)c3ccc(Cl)cc3)cc2C1=O` stands “inactive”; under `C[C@@H]1CCCCO[C@@H](CN(C)C(=O)Cc2ccccc2)[C@H](C)CN([C@H](C)CO)C(=O)c2cc(NC(=O)Nc3ccccc3)ccc2O1`, “inactive”.
Regarding `C[C@H]1CN([C@@H](C)CO)C(=O)Cc2cc(NC(=O)Cc3cn(C)c4ccccc34)ccc2O[C@H]1CN(C)Cc1ccc(C(F)(F)F)cc1`, the cytotoxicity call was “active”.
In the case of `CCNC(=O)[C@H]1[C@H](CO)[C@H]2Cn3c(ccc(-c4cccc(OC)c4)c3=O)[C@H]2N1S(C)(=O)=O`, the cytotoxicity call was “inactive”.
With `Cc1noc(C)c1NC(=O)Nc1ccc2c(c1)C(=O)N([C@@H](C)CO)C[C@H](C)[C@@H](CN(C)Cc1ccccc1)OCCCC[C@@H](C)O2` the entry was “inactive”; with `C[C@H]1CCCCO[C@@H](CN(C)C(=O)NC2CCCCC2)[C@@H](C)CN([C@@H](C)CO)C(=O)c2cc(NS(=O)(=O)c3ccc(Cl)cc3)ccc2O1`, “inactive”; with `C[C@@H]1CN([C@@H](C)CO)C(=O)c2cc(NC(=O)Nc3ccccc3)ccc2O[C@@H]1CN(C)C(=O)Nc1cccc2ccccc12`, “inactive”.
For `Cc1c(N)nc([C@H](CC(N)=O)NC[C@H](N)C(N)=O)nc1C(=O)N[C@H](C(=O)N[C@H](C)[C@@H](O)[C@H](C)C(=O)N[C@H](C(=O)NCCc1nc(-c2nc(C(=O)NCCCNCCCCN)cs2)cs1)[C@@H](C)O)[C@@H](O[C@@H]1O[C@@H](CO)[C@@H](O)[C@H](O)[C@@H]1O[C@@H]1O[C@H](CO)[C@@H](O)[C@H](OC(N)=O)[C@@H]1O)c1c[nH]cn1`, the cytotoxicity call is “inactive”.
With `C[C@@H]1CCCCO[C@@H](CN(C)Cc2ccc(Cl)c(Cl)c2)[C@H](C)CN([C@@H](C)CO)C(=O)c2cc(NS(=O)(=O)c3cccs3)ccc2O1` the entry was “inactive”; with `C[C@@H]1CCCCO[C@@H](CN(C)Cc2ccc(C(F)(F)F)cc2)[C@@H](C)CN([C@H](C)CO)C(=O)c2cc(N(C)C)ccc2O1`, “inactive”.
Under `Oc1ccc(F)c2ccccc12` stands “inactive”; under `COc1ccc2c3c(n(c2c1)C)[C@H](CO)N(C[C@]13CN(C1)C(=O)Nc1cccc(c1)F)C(=O)CN1CCOCC1`, “inactive”; under `C[C@H](CO)N1C[C@H](C)[C@H](CN(C)Cc2ccc(C(=O)Nc3ccccc3N)cc2)Oc2ccc(NS(=O)(=O)c3cn(C)cn3)cc2CC1=O`, “inactive”.
Take `O=C(C[C@@H]1C=C[C@H](NC(=O)c2cnccn2)[C@@H](CO)O1)NCc1ccccc1F`: the cytotoxicity call was “inactive”.
With `COc1ccc(NC(=O)Nc2ccc3c(c2)C(=O)N([C@@H](C)CO)C[C@H](C)[C@@H](CN(C)S(=O)(=O)c2ccc(C)cc2)OCCCC[C@@H](C)O3)cc1` the entry was “active”.
With `CCCN(C)C[C@H]1OCCCC[C@@H](C)Oc2ccc(NC(=O)NC3CCCCC3)cc2C(=O)N([C@@H](C)CO)C[C@H]1C` the entry was “inactive”; with `C[C@H](CO)N1C[C@H](C)[C@H](CN(C)S(=O)(=O)c2cn(C)cn2)Oc2ccc(NC(=O)Nc3ccccc3)cc2CC1=O`, “active”; with `C[C@H]1CCCCO[C@H](CN(C)C(=O)c2ccncc2)[C@@H](C)CN([C@@H](C)CO)C(=O)c2cc(NS(=O)(=O)c3ccc(Cl)cc3)ccc2O1`, “inactive”.
With `O=C(C[C@@H]1CC[C@H]2[C@@H](COC[C@H](O)CN2S(=O)(=O)c2cccc(F)c2)O1)NCc1ccc(Cl)c(Cl)c1` the entry was “inactive”.
`COc1cc2ncnc(Nc3ccc(F)c(Cl)c3)c2cc1OCCCN1CCOCC1`: the cytotoxicity call is “active”.
As to `C[C@H]1CN([C@@H](C)CO)C(=O)c2cc(C#CCc3ccccc3)cnc2O[C@@H]1CN(C)CC1CCOCC1`, the cytotoxicity call is “inactive”.
With `Cc1ccc(S(=O)(=O)Nc2ccc3c(c2)C(=O)N([C@@H](C)CO)C[C@H](C)[C@H](CN(C)Cc2ccc4c(c2)OCO4)OCCCC[C@@H](C)O3)cc1` the entry was “inactive”; with `C[C@H](CO)N1C[C@H](C)[C@H](CN(C)C(=O)Nc2ccc(C(F)(F)F)cc2)Oc2ccc(NC(=O)CCCCCC(=O)Nc3ccccc3N)cc2C1=O`, “active”.
With `COc1ccc(N2CCN(c3nc(NCCO)nc(N4CCOCC4)n3)CC2)cc1` the entry was “inactive”.
Consider `O=C(C[C@H]1CC[C@@H]2[C@H](COC[C@@H](O)CN2Cc2cc(F)ccc2F)O1)N[C@@H]1CCN(Cc2ccccc2)C1`, for which the cytotoxicity call was “active”.
With `Cc1noc(C)c1S(=O)(=O)Nc1ccc2c(c1)C(=O)N([C@@H](C)CO)C[C@H](C)[C@H](CN(C)S(=O)(=O)c1ccc(Cl)cc1)O2` the entry was “inactive”.
Regarding `C[C@H](CO)N1C[C@H](C)[C@@H](CN(C)C(=O)Nc2ccc3c(c2)OCO3)Oc2ccc(NC(=O)CCCN(C)C)cc2C1=O`, the cytotoxicity call is “inactive”.
With `C[C@H](CO)N1C[C@H](C)[C@H](CN(C)Cc2ccc3c(c2)OCO3)OCCCC[C@H](C)Oc2ccc(NC(=O)Nc3ccc(C(F)(F)F)cc3)cc2C1=O` the entry was “active”; with `NC(=O)Cn1nnc(-c2ccccc2)n1`, “inactive”.
With `O=C(OC1Cc2c(O)cc(O)cc2OC1c1ccc(O)c(O)c1)c1cc(O)c(O)c(O)c1` (stereo not given) the entry was “inactive”; with `Cc1c2oc3c(C)ccc(C(=O)OC(C)C4NC(=O)C(C(C)C)N(C)C(=O)CN(C)C(=O)C5CCCN5C(=O)C(C(C)C)NC4=O)c3nc-2c(C(=O)OC(C)C2NC(=O)C(C(C)C)N(C)C(=O)CN(C)C(=O)C3CCCN3C(=O)C(C(C)C)NC2=O)c(N)c1=O` (stereo not given), “active”.
With `C[C@@H]1CN([C@@H](C)CO)C(=O)Cc2cc(NC(=O)Nc3ccc(C(F)(F)F)cc3)ccc2O[C@H]1CN(C)Cc1ccc2c(c1)OCO2` the entry was “active”; with `O=C(C[C@@H]1CC[C@H]2[C@@H](COC[C@@H](O)CN2S(=O)(=O)c2ccccc2)O1)N1CCc2ccccc2C1`, “inactive”; with `Nc1ncnc2c1ncn2[C@H]1O[C@@H](CO)[C@H](O)[C@@H]1O`, “inactive”.
With `NCc1ccncc1`, the cytotoxicity call was “inactive”.
Under `CCCCCCCc1c(C)c(O)cc2c1[nH]c1ccccc12` stands “inactive”; under `C[C@H](CO)N1C[C@H](C)[C@H](CN(C)CC2CCCCC2)Oc2ccc(NC(=O)Cc3cn(C)c4ccccc34)cc2CC1=O`, “inactive”.
As to `C[C@@H]1CN([C@H](C)CO)C(=O)c2cccc(NC(=O)Nc3ccc(F)cc3)c2O[C@@H]1CN(C)C(=O)Nc1ccc(C(F)(F)F)cc1`, the cytotoxicity call is “inactive”.
Regarding `COc1ccc([Si](C)(C)[C@@H]2[C@@H](CCO)O[C@]3(C(=O)N(Cc4cccc(N5CCCCC5=O)c4)c4ccccc43)[C@H]2C)cc1`, the cytotoxicity call was “inactive”.
Under `O=C(C[C@H]1CC[C@H]2[C@@H](COC[C@H](O)CN2Cc2ccccc2F)O1)N[C@H]1CCN(Cc2ccccc2)C1` stands “inactive”; under `C[C@H]1CCCCO[C@@H](CN(C)Cc2ccc(C(F)(F)F)cc2)[C@@H](C)CN([C@@H](C)CO)C(=O)c2cc(NC(=O)Nc3ccc4c(c3)OCO4)ccc2O1`, “inactive”.
Consider `CC(C)[Si](C#CCCc1ccccc1)(O[C@H](c1ccccc1)c1cn(Cc2ccccc2)nn1)C(C)C`, for which the cytotoxicity call is “inactive”.
Under `C[C@H](CO)N1C[C@H](C)[C@H](CN(C)C(=O)c2ccc(N3CCN(C)CC3)cc2)OCc2cnnn2CCCC1=O` stands “inactive”.
Under `CCOC(=O)CC1(C)NNC(=S)NN1` stands “inactive”; under `Cc1noc(C)c1S(=O)(=O)Nc1ccc2c(c1)C(=O)N([C@@H](C)CO)C[C@H](C)[C@@H](CN(C)C(=O)NC(C)C)O2`, “inactive”; under `C[C@H](CO)N1C[C@H](C)[C@H](CN(C)Cc2ccncc2)Oc2ccc(NS(=O)(=O)c3cn(C)cn3)cc2CC1=O`, “inactive”.
Take `COc1ccc(S(=O)(=O)N(C)C[C@H]2OCCCC[C@@H](C)Oc3ccc(NC(=O)Nc4c(C)noc4C)cc3C(=O)N([C@H](C)CO)C[C@@H]2C)cc1`: the cytotoxicity call was “inactive”.
As to `C[C@H]1CN([C@@H](C)CO)C(=O)Cc2cc(NS(=O)(=O)c3ccc(F)cc3)ccc2O[C@H]1CN(C)S(=O)(=O)c1cccs1`, the cytotoxicity call was “inactive”.
Turning to `CNC(=O)C[C@@H]1CC[C@H]2[C@@H](COC[C@@H](O)CN2C(=O)c2ccccn2)O1`, the cytotoxicity call is “inactive”.
Under `C[C@@H]1CCCCO[C@@H](CN(C)Cc2ccc(Cl)c(Cl)c2)[C@@H](C)CN([C@H](C)CO)C(=O)c2cc(NS(=O)(=O)c3ccc(F)cc3)ccc2O1` stands “active”.

For the origin of these results see the antibiotic and cytotoxicity screens of Wong et al. (2023).
